This is an account of results in PubChem BioAssay AID588354 (The Scripps Research Institute Molecular Screening Center, 2011).

The campaign covered roughly 360,000 compounds. About 430 (0.12%) were called active. The sample holds actives, similar compounds and a random draw of the others, so the mix is not that of the screen. Values without a mark were called inactive.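 How the source made its calls: active means inhibition above the campaign mean plus 3 SD, with each screening campaign given its own cutoff (cut at about 60% in these data); inactive means the rest.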

Nuclear receptor coactivator 1 (Homo sapiens), sequence (Q15788 whole entry, looked up, the tested form may be a part): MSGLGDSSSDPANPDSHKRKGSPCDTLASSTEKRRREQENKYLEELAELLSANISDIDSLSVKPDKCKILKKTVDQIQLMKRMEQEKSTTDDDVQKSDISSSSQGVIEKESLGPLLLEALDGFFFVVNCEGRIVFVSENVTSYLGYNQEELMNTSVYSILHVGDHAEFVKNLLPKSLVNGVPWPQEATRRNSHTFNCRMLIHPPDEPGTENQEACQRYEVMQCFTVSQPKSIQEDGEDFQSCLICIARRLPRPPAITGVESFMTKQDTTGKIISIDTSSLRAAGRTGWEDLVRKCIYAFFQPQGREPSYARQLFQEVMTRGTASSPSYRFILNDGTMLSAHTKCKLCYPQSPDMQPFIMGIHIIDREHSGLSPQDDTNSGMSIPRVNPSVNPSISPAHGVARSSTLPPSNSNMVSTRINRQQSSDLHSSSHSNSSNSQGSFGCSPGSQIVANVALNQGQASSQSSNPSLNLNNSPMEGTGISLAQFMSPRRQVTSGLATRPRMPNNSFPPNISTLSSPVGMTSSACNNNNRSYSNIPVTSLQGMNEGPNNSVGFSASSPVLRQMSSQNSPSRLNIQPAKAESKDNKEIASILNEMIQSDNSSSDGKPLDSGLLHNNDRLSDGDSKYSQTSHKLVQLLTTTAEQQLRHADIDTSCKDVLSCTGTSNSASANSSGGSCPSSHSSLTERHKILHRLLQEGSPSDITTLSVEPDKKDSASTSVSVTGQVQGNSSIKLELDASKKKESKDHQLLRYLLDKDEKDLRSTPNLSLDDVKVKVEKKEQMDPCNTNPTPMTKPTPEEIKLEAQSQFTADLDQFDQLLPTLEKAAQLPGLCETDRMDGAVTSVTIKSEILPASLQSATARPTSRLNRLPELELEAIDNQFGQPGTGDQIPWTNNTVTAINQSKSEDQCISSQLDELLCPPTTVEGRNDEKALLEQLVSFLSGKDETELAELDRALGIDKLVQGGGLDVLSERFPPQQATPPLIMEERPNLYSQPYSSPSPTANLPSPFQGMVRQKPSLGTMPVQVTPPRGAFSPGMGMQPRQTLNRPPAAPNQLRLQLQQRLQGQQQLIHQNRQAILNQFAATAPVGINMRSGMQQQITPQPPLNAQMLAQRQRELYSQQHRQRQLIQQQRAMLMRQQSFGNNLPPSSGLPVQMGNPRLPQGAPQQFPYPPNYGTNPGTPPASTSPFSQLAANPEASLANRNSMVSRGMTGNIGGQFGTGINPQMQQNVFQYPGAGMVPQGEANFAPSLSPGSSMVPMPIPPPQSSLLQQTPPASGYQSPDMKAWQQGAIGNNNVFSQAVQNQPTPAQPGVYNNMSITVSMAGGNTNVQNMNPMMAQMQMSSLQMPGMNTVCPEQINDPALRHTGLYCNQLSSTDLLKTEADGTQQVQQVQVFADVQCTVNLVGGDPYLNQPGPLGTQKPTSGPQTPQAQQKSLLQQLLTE

This assay has as its target Nuclear receptor coactivator 1 (Homo sapiens) (UniProt Q15788). The experiment in a line: NCOA1 GAL4-fusion reporter inhibition – cell-based, luminescence, primary screen (AID 588354).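 Further: 0% = DMSO treated cells and 100% = gossypol at 36 µM.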 Particulars: HEK293 GAL4-SRC1 luciferase reporter, at 3.6 µM, stronger effect = higher value.
In the case of `CS(=O)(=O)Nc1ccccc1C(=O)OCC(=O)NC1CC1`, the inhibition (in general, the drop in the measured response relative to a control, in per cent) was -13.3%.
`N#CC1(NC(=O)COC(=O)CSc2ccc(F)cc2)CCCCC1`: the inhibition was 20.2%.
Regarding `O=C(NCCc1ccccc1)Oc1ccc(Cl)cc1`, the inhibition is -56.8%.
In the case of `CC[C@H]1CN2CCc3cc(OC)c(OC)cc3[C@@H]2C[C@@H]1C[C@H]1NCCc2cc(OC)c(OC)cc21`, the inhibition was 94.8% (active).
For the compound `CO/N=C/c1cn(-c2ccc(Cl)cc2)nn1`, the inhibition is -12.7%.
On to `COc1ccc(C2=Nn3c(nnc3-c3ccccc3OC)SC2)cc1OC1CCCC1`, for which the inhibition is -15.9%.
Turning to `C=CCn1c(SCc2cc(C(=O)OC)c(C)o2)nnc1-c1ccncc1`, the inhibition is -8.14%.
Next, `COc1ccc(S(=O)(=O)N2CCN(C(=O)N(C)C)C2C)cc1` (configuration not stated): -47.2%.
On to `O=C(Nc1cc(-c2nc3ncccc3o2)ccc1Cl)c1ccco1`, for which the inhibition was -8.08%.
With `Brc1ccc2ncnc(NCc3cccnc3)c2c1`, the inhibition was 66.1% (active).
As to `CCOc1cc(CNCc2ccccn2)ccc1OCC(=O)NC(C)(C)C`, the inhibition was 10.8%.
As for `CC1CCCCC12NC(=O)N(CC(=O)N1CCN(c3ccccc3)CC1)C2=O` (configuration not stated), the inhibition was 1.99%.
Under `Cc1ccc(CSCC2Nc3ccc(C(=O)N4CCN(c5ccc(F)cc5)CC4)cc3NC2=O)cc1` (configuration not stated) stands 2.74%; under `Cc1cc(NC(=O)CSc2nccn2-c2ccc([N+](=O)[O-])cc2)no1`, -17%; under `CC1CN(c2nc(-c3ccccc3)nnc2-c2ccccc2)CC(C)O1` (configuration not stated), 10.6%.
Under `O=C(c1cccc(-n2cccc2)c1)N1CCN(S(=O)(=O)c2ccc(F)cc2)CC1` stands -2.17%; under `O=C(c1ccc[nH]c1=S)N1CCN(S(=O)(=O)c2ccc(Br)cc2Cl)CC1`, -3.09%; under `Clc1ccc2nc(CSc3ccccc3)cn2c1`, -91.3%.
Take `O=C(COC(=O)c1ccco1)Nc1ccc(Cl)cn1`: the inhibition was -10.8%.
Regarding `COc1ccc(OC)c(NC(=O)CN(C)CCOc2ccc(Br)cc2)c1`, the inhibition is -10.8%.
Consider `COc1ccc(CN2CCC(c3nc4ccc(Cl)cc4[nH]3)CC2)cc1`, for which the inhibition was 2.53%.
Regarding `COc1ccc2c(c1)c(=Cc1ccc(N(C)C)cc1)c1cc(-c3ccccc3)[n+](C)n12`, the inhibition was 64.1% (active).
As to `COC(=O)CNC(=O)c1ccc2c(c1)S(=O)(=O)c1ccccc1C2=O`, the inhibition is -9.27%.
For the compound `CC(Oc1ccc(Cl)cc1Cl)C(=O)/C=C/N(C)C` (configuration not stated), the inhibition was -17.4%.
As for `COc1cccc(OCc2cc(/C=N/NC(=O)c3nc(Cl)c(Cl)c(N)c3Cl)ccc2OC)c1`, the inhibition is -14.2%.
Next, `COC(=O)c1ccc(NC(=O)CSc2nncc3ccc(OC)c(OC)c23)cc1`: -23.3%; `O=C(NC1CCCC1)C(c1ccc(N2CCOCC2)cc1)N(C(=O)c1ccco1)c1ccccc1F` (configuration not stated): 5.48%.
For the compound `O=C(O)C1CCCN1C1=NS(=O)(=O)c2ccccc21` (configuration not stated), the inhibition is 12.2%.
As for `O=C(NNS(=O)(=O)Cc1ccccc1)c1ccc([N+](=O)[O-])cc1`, the inhibition is -4.79%.
For the compound `N#CCCN(C(=O)Nc1ccc(Cl)c(Cl)c1)C1CCCCC1`, the inhibition was 4.76%.
For `Cc1cc(=O)oc2c3c(cc(OCC(=O)NCC(O)c4ccccc4)c12)OC(C)(C)CC3` (configuration not stated), the inhibition is -22.4%.
For the compound `Cc1cccc(C(=O)N2CCCC(Nc3ccc(C(C)C)cc3)C2)n1` (configuration not stated), the inhibition is 1.61%.
Under `S=C(Cc1ccc(Cl)cc1)N1CCOCC1` stands -5.3%.
As for `COc1ccc(-c2c(C#N)cnc(C)c2C)c(O)c1OC`, the inhibition is -0.11%.
For the compound `CC1=CC(C)(C)Nc2ccc(OC(=O)CN3C(=O)C4CCCCC4C3=O)cc21` (configuration not stated), the inhibition was -14.7%.
`Cc1nc(COc2cc3oc(=O)cc(C)c3cc2Cl)cs1`: the inhibition was -6.18%.
For `COc1ccc(NC(=O)CN(C)C(=O)CNC(=O)C2CCCCC2)cc1`, the inhibition is 6.97%.
Turning to `O=C(CCNC(=O)c1ccc([N+](=O)[O-])cc1)Nc1ccccc1N1CCOCC1`, the inhibition was -16.9%.
For the compound `CCN(CC)C(=O)C1=C(C)N(Cc2ccccc2)C(=O)C(CC(=O)NC(c2ccccc2)c2ccccc2)C1` (configuration not stated), the inhibition is -24.8%.
Under `CC1(C)CN(Cc2cccnc2)C(=O)[C@H]1CC(=O)Nc1ccc(Br)cc1` stands -2.09%; under `COc1ccc(Nc2ncnc3ccc(Br)cc23)c(OC)c1`, 81.9% (active).
As for `O=C(NC(Nc1nc2ccc([N+](=O)[O-])cc2s1)(C(F)(F)F)C(F)(F)F)c1ccccc1`, the inhibition is 68.3% (active).
Turning to `CCCNC(=O)C1(C)CCN(C(=O)c2ccccc2OC(F)(F)F)C1` (configuration not stated), the inhibition was -5.22%.
`COc1cc(CN2CCNC(=O)C2CC(=O)NCCc2ncccc2C)cc(OC)c1` (configuration not stated): the inhibition was 14.8%.
Consider `CCC(C)C(=O)Nc1cc([N+](=O)[O-])ccc1Cl` (configuration not stated), for which the inhibition was -3.1%.
With `Cc1cc(C)n2nc(C(=O)N(C)C(c3ccccc3)c3ccccc3)nc2n1`, the inhibition was -3.03%.
For the compound `O=C(Nc1cccc2c1CCCC2)C1CCN(C(=O)NC2CCCCC2)CC1`, the inhibition is 3.24%.
On to `COCCCC1CCN(C(=O)C2CCC(=O)N(C3CCCCCC3)C2)CC1` (configuration not stated), for which the inhibition was 2.7%.
Under `COCCn1nnnc1CN1CCC(NC(=O)Nc2cccc(OC)c2)CC1` stands 0.56%; under `CC(=O)Nc1ccc(C(=O)Nc2cc(S(=O)(=O)N3CCOCC3)ccc2N2CCOCC2)cc1`, -2.37%; under `Cc1ccc(S(=O)(=O)N2CCN=C2SCc2c(F)cccc2Cl)cc1`, -14.6%.
Next, `c1ccc2cc3c(NCCN4CCOCC4)ccnc3cc2c1`: 61.6% (active).
For `O=C(CC1Nc2ccccc2NC1=O)Nc1ccccc1` (configuration not stated), the inhibition was -51.2%.
Next, `O=C(NN=Cc1ccccc1O)NN=Cc1ccccc1O`: 63% (active); `CCOc1ccc(CNC(=O)C2CC(=O)N(C3CCCC3)C2)cc1OC` (configuration not stated): -4.04%.
For the compound `C=CCOc1cccc(C2NC(=O)c3ccccc3O2)c1` (configuration not stated), the inhibition was 3.13%.
Next, `CC1CCCN(CCOCCOc2ccccc2-c2ccccc2)C1` (configuration not stated): 9.99%.
